In all, about 1,400 compounds went through this assay and about 55 (4%) were called active. The rule behind the calls is not given here. These entries were drawn from the full list. Measured potencies and affinities stand elsewhere.

The test is described as follows: viability loss in A549 cells – cell-based, plate reader, cherry-pick samples, cytotoxicity control, dose response (AID 687028).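 Note: cells incubated with compound for three days before reading.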 The conditions noted are these: series mostly up to 19.5 µM; activity change, negative = toxicity: at the top concentration.
Regarding `COc1ccc(-c2cnc3c(NC(C)=O)cc(-c4ccccc4OC)cn23)cc1OC`, the “activity change, negative = toxicity” value is -5.73% (inactive).

For `O=C(OCc1ccccc1)N1CCC2CC1c1ccc(-c3ccc4c(c3)OCO4)cc12` (stereo unspecified), the “activity change, negative = toxicity” value was -3.39% (inactive).

For the compound `Cc1cc(F)ccc1S(=O)(=O)Nc1ncnc2scc(-c3ccc(F)cc3)c12`, the “activity change, negative = toxicity” value is 1.95% (inactive).

Take `C[C@@H]1CN([C@@H](C)CO)C(=O)c2cc(NC(=O)Nc3ccc(C(F)(F)F)cc3)ccc2O[C@@H]1CN(C)C(=O)NC1CCCCC1`: the “activity change, negative = toxicity” value was -5.36% [at 21 µM] (inactive).

As for `CC1(C(=O)NCc2ccccc2)CN(S(C)(=O)=O)CC(=O)N1CCc1ccccc1F` (stereo unspecified), the “activity change, negative = toxicity” value was 3.86% (inactive).

Regarding `COc1ccccc1S(=O)(=O)N(C)C[C@H]1Oc2cc(C#CCC(C)C)ccc2S(=O)(=O)N([C@@H](C)CO)C[C@@H]1C`, the “activity change, negative = toxicity” value is -33% (inactive).

Regarding `Cc1ccc2oc3c(c(=O)c2c1)C(c1cccc(Cl)c1)N(CCCN1CCOCC1)C3=O` (stereo unspecified), the “activity change, negative = toxicity” value is -1.92% (inactive).

Consider `O=C(c1ccc2c(c1)OCO2)N1CCC(Cc2ccccc2)CC1`, for which the “activity change, negative = toxicity” value is 7.07% (inactive).

In the case of `O=C(NCc1ccccn1)C(=O)NCC1OCCN1S(=O)(=O)c1ccc(Br)cc1` (stereo unspecified), the “activity change, negative = toxicity” value was 8.48% (inactive).

With `CC1(NC(=O)c2cc(Cl)nc3ccccc23)CCS(=O)(=O)C1` (stereo unspecified), the “activity change, negative = toxicity” value is -2.91% (inactive).

On to `COc1ccc(Cl)cc1N1C(=O)CC(N2CCN(S(=O)(=O)c3ccccc3F)CC2)C1=O` (stereo unspecified), for which the “activity change, negative = toxicity” value was 1.09% (inactive).

With `CN(C)c1ccc(-c2cc3ccccc3c(=O)o2)cc1`, the “activity change, negative = toxicity” value is 1.1% (inactive).

`Cc1ccc(C)c(C(Nc2ccccc2)c2ccc3ccc(C)nc3c2O)c1` (stereo unspecified): the “activity change, negative = toxicity” value is -0.272% (inactive).

As for `CCOC(=O)Cc1sc(N)nc1C`, the “activity change, negative = toxicity” value was 0.064% (inactive).

Consider `O=C(Nc1cccc(Cl)c1)c1ccccc1`, for which the “activity change, negative = toxicity” value was -3.71% (inactive).

For the compound `CCCCCNC(=O)c1[nH]c(C(F)(F)F)nc1-c1ccccc1`, the “activity change, negative = toxicity” value was 6.01% (inactive).

As for `COC(=O)c1ccc2nc(C3CCCCC3)c(Cc3ccccc3OC)n2c1`, the “activity change, negative = toxicity” value was -1.25% (inactive).

As for `CCCCNC(=O)c1ccc(NS(=O)(=O)c2ccc3[nH]c(=O)[nH]c3c2)cc1`, the “activity change, negative = toxicity” value was 0.722% (inactive).

For the compound `CC(=O)Nc1cccc2ncccc12`, the “activity change, negative = toxicity” value was -0.652% (inactive).

As for `COc1cc(NC(C)=O)c2ncccc2c1Br`, the “activity change, negative = toxicity” value is 3.43% (inactive).

Take `CCOc1cc(CNCCN2CCOCC2)ccc1OCc1ccccc1Cl`: the “activity change, negative = toxicity” value was -1.76% (inactive).

As for `CC1=NCCN1CCNC(=O)Nc1ccc(C(C)(C)C)cc1`, the “activity change, negative = toxicity” value is 3.62% (inactive).

On to `C[C@H](CO)N1C[C@H](C)[C@H](CN(C)C)Oc2ncc(C#CC3CC3)cc2C1=O`, for which the “activity change, negative = toxicity” value was 1.84% (inactive).

Turning to `C/C=C/c1ccc([C@H]2[C@@H](CO)N3CCCCN(S(=O)(=O)c4ccccc4)C[C@@H]23)cc1`, the “activity change, negative = toxicity” value was 1.81% (inactive).

Consider `C[C@H](CO)N1C[C@H](C)[C@H](CN(C)C(=O)c2ccccc2)Oc2cc(C3=CCCCC3)ccc2S1(=O)=O`, for which the “activity change, negative = toxicity” value was -2.34% (inactive).

`Cc1ccc(S(=O)(=O)N(C)C[C@H]2Oc3ccc(NS(=O)(=O)c4ccc(F)cc4)cc3C(=O)N([C@H](C)CO)C[C@@H]2C)cc1`: the “activity change, negative = toxicity” value is -2.45% [at 21 µM] (inactive).

As for `Cc1ccc(OCCCCNC(C)c2ccccc2)c(C)c1` (stereo unspecified), the “activity change, negative = toxicity” value was 2.38% (inactive).

With `Cc1cc(O)c(C(C)C)cc1NC(=O)c1ccccc1Cl`, the “activity change, negative = toxicity” value was -1.25% (inactive).

Take `Cc1ccc(NC(=O)C(=O)NCC2CCCN2S(=O)(=O)c2cccs2)cc1` (stereo unspecified): the “activity change, negative = toxicity” value was 1.62% (inactive).

With `N#C[C@@H]1[C@H](c2ccc(C#Cc3ccccc3F)cc2)[C@@H](CO)N1C(=O)C1CC1`, the “activity change, negative = toxicity” value was 1.1% (inactive).

In the case of `COc1ccc(C(C)(NC(C)=O)c2nc(-c3cccc(F)c3)cs2)cc1` (stereo unspecified), the “activity change, negative = toxicity” value was 3.2% (inactive).

Turning to `ClCCCc1cn(C[C@H]2CC[C@@H]([C@@H]3CC[C@H](Cn4cc(CCCCl)nn4)O3)O2)nn1`, the “activity change, negative = toxicity” value is 7.49% (inactive).

`C[C@H]1CN([C@@H](C)CO)C(=O)c2cccc(NS(=O)(=O)c3ccccc3)c2O[C@@H]1CN(C)Cc1ccc(Cl)c(Cl)c1`: the “activity change, negative = toxicity” value is -3.38% (inactive).

As to `Cc1c(C(=O)OC(C)C)sc(N)c1C(=O)OC(C)C`, the “activity change, negative = toxicity” value was 1.5% (inactive).

With `O=C(NCCNC(=O)c1cc(F)cc(F)c1)c1cc(F)cc(F)c1`, the “activity change, negative = toxicity” value was -3.56% (inactive).

Regarding `CCCc1nc2ccccc2n1C(C)C(=O)NC(C)(C)C` (stereo unspecified), the “activity change, negative = toxicity” value was 3.89% (inactive).

`O=C(NCc1ccccc1)C(c1ccncc1)n1c(=O)c(-c2ccccc2)nc2ccccc21` (stereo unspecified): the “activity change, negative = toxicity” value was 4.91% (inactive).

`COc1ccc2c3c([nH]c2c1)[C@@H](CO)N(C(=O)C1CCOCC1)CC31CN(C)C1`: the “activity change, negative = toxicity” value is -1.01% (inactive).

With `CN(C)C(=O)c1cccc(-c2ccc3c(c2)[C@@H]2[C@@H](CCN2C(=O)Cc2ccncc2)[C@@H](CO)N3)c1`, the “activity change, negative = toxicity” value was 6.17% (inactive).

As for `COc1ccc(CC(=O)Nc2ccc(C)c(S(=O)(=O)N3CCCCCC3)c2)cc1`, the “activity change, negative = toxicity” value is -1.27% (inactive).

Consider `COc1ccc(C)cc1NC(=O)C1CCN(S(=O)(=O)c2cccc3cccnc23)CC1`, for which the “activity change, negative = toxicity” value was 7.52% (inactive).

`O=c1c2cc(Br)ccc2[nH]c(=S)n1Cc1ccccn1`: the “activity change, negative = toxicity” value is -1.61% (inactive).

In the case of `CCc1c(C(=O)Nc2cc(C(=O)OC)ccc2C)csc1C`, the “activity change, negative = toxicity” value was 4.93% (inactive).

Take `CC(C)(C)c1ccc(C(=O)Nc2ccc3c(c2)C(=O)NC3=O)cc1`: the “activity change, negative = toxicity” value is 12.8% (inactive).

For `CC(=O)Nc1cccc(OCCCNC(=O)c2ccc(C(C)(C)C)cc2)c1`, the “activity change, negative = toxicity” value was -4.38% (inactive).

As to `CN(C)CC(=O)Nc1ccc2c(c1)[C@@H]1C[C@@H](CC(=O)NC3CCCCC3)O[C@H](CO)[C@@H]1O2`, the “activity change, negative = toxicity” value was -0.282% (inactive).

On to `CC(Oc1ccccc1Cl)C(=O)N1CCOCC1` (stereo unspecified), for which the “activity change, negative = toxicity” value is 1.54% (inactive).

Regarding `COc1cccc(NC(=O)COc2cccc3c2CCNC3=O)c1`, the “activity change, negative = toxicity” value is 2.81% (inactive).

In the case of `Cc1ccc(C)c(NS(=O)(=O)c2cc(C(=O)NCc3ccncc3)ccc2C)c1`, the “activity change, negative = toxicity” value was 4.78% (inactive).

`Cc1ccc(NC(=O)C2CCN(S(C)(=O)=O)CC2)cc1Cl`: the “activity change, negative = toxicity” value was 0.073% (inactive).

On to `COc1ccc(NC(=O)N2C[C@@H](O)COC[C@@H]3O[C@H](CC(=O)NC4Cc5ccccc5C4)CC[C@H]32)cc1`, for which the “activity change, negative = toxicity” value was 0.889% (inactive).

`O=C(NCCN1CCC(n2c(=O)[nH]c3ccccc32)CC1)c1ccccc1`: the “activity change, negative = toxicity” value is 3.87% (inactive).

Turning to `CCCCNC(=O)C[C@@H]1C[C@@]2(C(=O)OC)CCCCC=C2N(CCC2=CCCCC2)C1=O`, the “activity change, negative = toxicity” value is -3.84% (inactive).

Consider `COC(=O)[C@]12CCCCC=C1N(Cc1cccc3ccccc13)C(=O)[C@H](CC(=O)NCCC(C)C)C2`, for which the “activity change, negative = toxicity” value was 3.24% (inactive).

Regarding `CCOC(=O)[C@]12CCC=C1N(Cc1cccc3ccccc13)C(=O)[C@H](CC(=O)N1CCCC1)C2`, the “activity change, negative = toxicity” value is 4.62% (inactive).

Regarding `CCOC(=O)[C@]12CCCC=C1N(Cc1ccccc1)C(=O)[C@H](CC(=O)NCc1cccs1)C2`, the “activity change, negative = toxicity” value was 5.87% (inactive).

As to `O=C(c1ccc(F)cc1)N1CCC(C(=O)N2CCCc3ccccc32)CC1`, the “activity change, negative = toxicity” value is 1.63% (inactive).

Take `COc1ccccc1CN1[C@H](CO)[C@@H](c2ccccc2)C12CN(C(=O)c1ccccn1)C2`: the “activity change, negative = toxicity” value was -3.67% (inactive).

For the compound `CC1CCN(CCOc2ccc(OCc3ccccc3)cc2)CC1`, the “activity change, negative = toxicity” value was 5.09% (inactive).

`CCc1cccc(OCCN2CCCC2)c1`: the “activity change, negative = toxicity” value was 6.55% (inactive).

In the case of `CC(OC(=O)c1ccc2c(=O)n3c(nc2c1)CCC3)C(=O)NC1CCCCC1C` (stereo unspecified), the “activity change, negative = toxicity” value is 0.101% (inactive).

Values taken from PubChem BioAssay AID687028 (Broad Institute, 2013).
